For orientation: AC50 means the concentration at which the activity in the assay is half-maximal.

In PubChem BioAssay (EPA / NIEHS) one finds AC50 and outcome data, which are given here for seven molecules.

“And” between values parts separate entries of the source, which are not always exact repeats. Equal values may be shown once. Some compounds were tested as several samples or in several runs, with calls that do not always agree. The source made the active and inactive calls. How the source made its calls: active means hit-call score of the fitted dose curve at least 0.9, where 1 is the maximum; inactive means score below 0.9.

Conditions in all cases: mRNA level, 48 h; actives raise or lower the signal
Read-out in assay [1]: adenosine kinase (ADK) gene, ADK (gene 132)
As to the kind of experiment: LTEA_HepaRG_ADK: Life Technologies and Expression Analysis (LTEA) Assay for adenosine kinase (ADK) gene using HepaRG (AID 2283471). As for the experimental part: LTEA_HepaRG is a cell based, multiplexed-readout assay that uses HepaRG, a human liver cell line, with measurements taken at 48 hours after chemical dosing on a 96-well plate.LTEA_HepaRG_ADK is one of 102 assay component(s) measured in the LTEA HepaRG cell culture assay. It is a marker of Steatosis.Data from the assay component LTEA_HepaRG_ADK was analyzed into 1 endpoint. This assay endpoint, LTEA_HepaRG_ADK, was analyzed with bidirectional fitting relative to DMSO as the negative control and baseline of activity. Using a type of inducible reporter, measures of mRNA induction for gain or loss-of-signal activity can be used to understand regulation of transcription factor activity. To generalize the intended target to other relatable targets, this assay endpoint is annotated to the kinase intended target family, where the subfamily is steatosis.
A total of 1060 chemcials from the ToxCast library were tested in eight-point concentration-response experiments. Cell culture and cytotoxicity assays were conducted at Thermo Fisher Scientific's Custom Services facility (Madison, WI). A single lot of human HepaRG cells (Thermo Fisher Scientific, Frederick, MD) was used for the cell culture experiments. 96-well format collagen type I coated plates of human HepaRG cells were prepared using established methods. Briefly, cryopreserved HepaRG cells were thawed, plated at a density of approximately 100,000 cells/well in HepaRG Thaw, Plate, and General Purpose media (HPRG770, Thermo Fisher Scientific), and incubated for 48 hours. 0.5% DMSO was selected as vehicle control to balance the requisite need of DMSO in HepaRG cultures to maintain differentiation (for example, baseline metabolism, proportions of hepatocytes vs. cholangiocytes), while enabling further hepatic receptor pathway activation (for example, PXR and CAR) in response to chemical exposure. 48 hours after plating, the culture medium was replaced with HepaRG Serum-Free Incudtion Media. Cells were exposed to each test chemical in duplicate and maintained in CO2 incubators for another 48 hours. Chemical plates were thawed to room temperature and 200x concentrations of treatment groups were prepared. 8-point conentration-reponse curves were made with the highest exposure at 100 uM, followed by half-log dilutions, all in 0.5% DMSO. Each test plate contained variouse controls, induction positive controls (1mM phenobarbital), cytotoxicity positive controls ([…] aflatoxin B1), vehicle controls (0.5% DMSO), and total lysis controls (0.5% DMSO). Cell morphology images were taken using an Essen IncuCyte FLR automated microscope, with six 96-well plates imaged in about 24 minutes. Images were captured and exported and JPEG files. Spent culture media was transfered to black-well plates for the LDH assay, and remaining media was sorted at -80 C for later use. Cells were treated with RLT buffer and frozen until shipped for gene expression analysis. Total RNA was isolated from the cell suspension in 75 uL of Buffer RLT (Qiagen, Germantown, MD 20874) by Quintiles/Expression Analysis (Durham, NC) using a custom isolation procedure. Total RNA from each plate well was transferred to a preamplification plate. Fluidigm's 96.96 Dynamic ArrayTM (Fluidigm, Amsterdam, the Netherlands) technology was used for gene expression analyses by quantitative reverse transcription polymerase chain reaction (qRT-PCR, performed by Quintiles/Expression Analysis, Durham, NC)89. Standard TaqManTM Assays (Applied Biosystems/ThermoFisher Scientific, Foster City, CA) were used to assess the expression of 93 genes selected based on their selectivity and sensitivity to important hepatic receptors known to be modulated by environmental chemicals; importance in human hepatocyte functionality; and hepatotoxicity. […]

Read-out in assay [2]: Alpha-fetoprotein (AFP) gene, AFP (gene 174)
The experiment in a line: LTEA_HepaRG_AFP: Life Technologies and Expression Analysis (LTEA) Assay for Alpha-fetoprotein (AFP) gene using HepaRG (AID 2283472). In outline: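 After a 48 h plating period, cells are moved to serum-free induction medium and dosed in duplicate (100 uM maximum, half-log dilutions, 0.5% DMSO) for another 48 h. Total RNA goes to TaqMan qRT-PCR; AFP signal is housekeeping-normalized.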

Read-out in the next assay: BCL2L11 (gene 10018)
The experiment in a line: LTEA_HepaRG_BCL2L11: Life Technologies and Expression Analysis (LTEA) Assay for Bcl-2 (BCL2L11) gene using HepaRG (AID 2283473). In a few lines:
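HepaRG, 48 h exposure, 8-pt half-log series from 100 uM in 0.5% DMSO, duplicates; qRT-PCR (Fluidigm TaqMan) for BCL2L11, housekeeping-normalized; bidirectional curve fit relative to DMSO baseline.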

Read-out in assay [3]: Apolipoprotein A-V (APOA5) gene, APOA5 (gene 116519)
As to the kind of experiment: LTEA_HepaRG_APOA5: Life Technologies and Expression Analysis (LTEA) Assay for Apolipoprotein A-V (APOA5) gene using HepaRG (AID 2283474). In outline:
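HepaRG, 48 h chemical exposure in serum-free induction medium, 8-pt half-log series (top 100 uM), 0.5% DMSO vehicle, duplicates. Readout: APOA5 mRNA by qRT-PCR, housekeeping-normalized; bidirectional fit vs DMSO baseline.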

Read-out in assay [4]: Apoptosis regulator Bcl-2 (Homo sapiens) (UniProt P10415)
The experiment in a line: LTEA_HepaRG_BCL2: Life Technologies and Expression Analysis (LTEA) Assay for Bcl-2 gene using HepaRG (AID 2283475). In outline:
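Expression change of BCL2 mRNA in HepaRG after 48 h dosing, quantified by TaqMan qRT-PCR against three endogenous controls. Concentration-response used eight points up to 100 uM, vehicle 0.5% DMSO.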

Read-out in assay [5]: Bcl-2 (BID) gene, BID (gene 637)
As to the kind of experiment: LTEA_HepaRG_BID: Life Technologies and Expression Analysis (LTEA) Assay for Bcl-2 (BID) gene using HepaRG (AID 2283476). In outline: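 Gain or loss of BID expression is fitted relative to 0.5% DMSO vehicle. Human HepaRG liver cells received a 48 h chemical exposure over an eight-point concentration range.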

Read-out in another assay: Caspase-3 (Homo sapiens) (UniProt P42574)
As to the kind of experiment: LTEA_HepaRG_CASP3: Life Technologies and Expression Analysis (LTEA) Assay for cysteine-aspartic acid protease (CASP3) using HepaRG (AID 2283477). In a few lines: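 HepaRG, 48 h exposure, 8 conc. (top 100 uM, half-log steps, duplicate), 0.5% DMSO vehicle; qRT-PCR of CASP3 transcript, housekeeping-normalised (ACTB/GAPDH/POLR2A); bidirectional curve fit vs DMSO baseline.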

Read-out in assay [6]: Cytochrome P450 (CYP24A1), CYP24A1 (gene 1591)
As to the kind of experiment: LTEA_HepaRG_CYP24A1: Life Technologies and Expression Analysis (LTEA) Assay for Cytochrome P450 (CYP24A1) using HepaRG (AID 2283478). In a few lines: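 qRT-PCR read-out: CYP24A1 transcript levels normalized to three housekeeping genes, bidirectional curve fits against 0.5% DMSO baseline. Human HepaRG cells treated 48 h with chemicals at eight concentrations from 100 uM in half-log steps.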

Read-out in assay [7]: Cytochrome P450 (CYP1A2), CYP1A2 (gene 1544)
The experiment in a line: LTEA_HepaRG_CYP1A2: Life Technologies and Expression Analysis (LTEA) Assay for Cytochrome P450 (CYP1A2) using HepaRG (AID 2283479). In outline:
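HepaRG, 48 h exposure, top 100 uM, half-log 8-pt, 0.5% DMSO vehicle, duplicates. Readout: TaqMan qRT-PCR of CYP1A2 mRNA, housekeeping-normalized (ACTB/GAPDH/POLR2A). Gain/loss fit relative to DMSO baseline.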

Read-out in assay [8]: cysteine-aspartic acid protease (CASP8), CASP8 (gene 841)
The experiment in a line: LTEA_HepaRG_CASP8: Life Technologies and Expression Analysis (LTEA) Assay for cysteine-aspartic acid protease (CASP8) using HepaRG (AID 2283480). In a few lines:
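Differentiated human HepaRG cells, plated 48 h then switched to serum-free induction medium, were exposed in duplicate for 48 h to 8 half-log concentrations up to 100 uM in 0.5% DMSO. CASP8 mRNA was quantified by qRT-PCR, normalized to ACTB/GAPDH/POLR2A.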

Sequence of Caspase-3 (Homo sapiens) (P42574 whole entry, looked up): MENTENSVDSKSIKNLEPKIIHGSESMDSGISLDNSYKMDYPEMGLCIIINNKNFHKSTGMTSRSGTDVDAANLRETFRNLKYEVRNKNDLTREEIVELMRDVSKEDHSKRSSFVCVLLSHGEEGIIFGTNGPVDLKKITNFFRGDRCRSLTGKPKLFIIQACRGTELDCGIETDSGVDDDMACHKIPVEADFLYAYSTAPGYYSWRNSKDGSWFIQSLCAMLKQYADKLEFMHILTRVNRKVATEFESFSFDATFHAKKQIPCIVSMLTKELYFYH
Sequence of Apoptosis regulator Bcl-2 (Homo sapiens) (P10415 whole entry, looked up): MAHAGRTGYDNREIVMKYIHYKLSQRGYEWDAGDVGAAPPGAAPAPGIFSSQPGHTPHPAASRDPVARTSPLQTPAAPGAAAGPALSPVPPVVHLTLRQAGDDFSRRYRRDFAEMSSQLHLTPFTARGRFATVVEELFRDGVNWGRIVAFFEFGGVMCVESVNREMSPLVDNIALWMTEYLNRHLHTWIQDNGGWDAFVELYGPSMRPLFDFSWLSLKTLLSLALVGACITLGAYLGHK

Take `O=C(c1ccc(OCCN2CCCCC2)cc1)c1c(-c2ccc(O)cc2)sc2cc(O)ccc12`: the AC50 is 67.7 µM (active) in assay [1] and 73.3 µM (active) in assay [8]. The molecule was classed as inactive (in assay [2]; with BCL2L11 (gene 10018); in assay [3]; in assay [4]; in assay [5]; with Caspase-3 (Homo sapiens)). Also, the molecule was called inactive in assay [6] and in [7].
Turning to `C=C(C)C(N)=O`, the call (in assay [1]; in assay [2]; with BCL2L11 (gene 10018); in [3]; in assay [4]; in [5]) was inactive. The molecule was called inactive (with Caspase-3 (Homo sapiens); in [6]; in assay [7]; in assay [8]).
In the case of `C#C[C@]1(O)CC[C@H]2[C@@H]3CCc4cc(O)ccc4[C@H]3CC[C@@]21C`, the call (in assay [1]; in [2]; in [3]; in [4]; in [5]; in the assay with Caspase-3 (Homo sapiens)) was inactive. Also, the result in assay [6], in assay [7] and in [8] was inactive.
For the molecule `CC/C(=C(\c1ccccc1)c1ccc(OCCN(C)C)cc1)c1ccccc1`, the AC50 in assay [1] is 71.2 µM (active); in [2], 22.4 µM (active) and 27 µM (active); with BCL2L11 (gene 10018), 74.6 µM (active); in assay [5] it was 92.5 µM (active); with Caspase-3 (Homo sapiens) it was 66.4 µM (active); in assay [7], 11.9 µM (active). For the same molecule, the half-maximal activity concentration (AC50) in assay [8] is 72.5 µM (active) and 77.4 µM (active). Further, the molecule was called inactive (in [1]; with BCL2L11 (gene 10018); in [3]; in assay [4]; in [5]; in the assay with Caspase-3 (Homo sapiens)). In addition, the outcome in [6] and in assay [7] was inactive.
As for `CCCCOCCOCCO`, the call (in [1]; in assay [2]; in the assay with BCL2L11 (gene 10018); in [3]; in assay [4]; in [5]) was inactive. Besides, the molecule was classed as inactive (with Caspase-3 (Homo sapiens); in assay [6]; in assay [7]; in [8]).
With `C[C@]12CC[C@@H]3c4ccc(O)cc4CC[C@H]3[C@@H]1CC[C@@H]2O`, the molecule was called inactive (in [1]; in the assay with BCL2L11 (gene 10018); in assay [4]; in assay [5]; in the assay with Caspase-3 (Homo sapiens); in assay [6]). Moreover, the molecule was classed as inactive in assay [8]. For the same molecule, the half-maximal activity concentration (AC50) in assay [2] was 50 µM (active); in assay [3] it was 68 µM (active); in assay [7], 79.5 µM (active).
For the molecule `COC(=O)c1ccc(C(=O)OC)cc1`, the result (in [1]; in assay [2]; with BCL2L11 (gene 10018); in assay [3]; in assay [4]; in [5]) was inactive. The outcome (in the assay with Caspase-3 (Homo sapiens); in assay [6]; in assay [7]; in [8]) was inactive.
